Screening data deposited in PubChem BioAssay by National Center for Advancing Translational Sciences (NCATS).
FMDV inh = blocks foot and mouth disease virus | Potency, µM (doses to about 57.9 µM), actives largely listed as inhibitors | FMDV antiviral cell-based qHTS | 410,000 compounds, 1.2% hits; calls by dose curve; tested in HEK293T cells; also: read-out not given here; nearly all actives have a fitted effect of over 45% in size
Lassa entry inh = inhibitors of Lassa virus binding or cell entry; Lassa virus pseudotype entry inhibition, cell reporter; Potency, µM (titrated, usually from 37.9 µM), most hits filed as inhibitors; 300,000 compounds, 1.2% hits; AID 540256; calls by dose curve; tested in HEK293 cells; also: nearly all actives have a fitted effect of over 50% in size
HCMV antiviral = blocks human cytomegalovirus replication. activity change, negative = inhibition, % at 57.5 µM. HFF cells, HCMV-luciferase reporter, 72 h; active compounds read low. 410,000 compounds, 4.5% hits; in the data active = activity change below about -60%; inconclusive = no clear call, values can overlap the other calls; inactive = above about -39%
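Cell-based, HFFs, 1000 cells/well, 16 h 37C; cpds in DMSO + HCMV-luc, MOI 1 PFU/cell; 72 h 37C; OneGlo luminescence after 5 min RT; norm. to buffer vs Salinomycin 10uM.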
MARV entry inh = Marburg virus entry inhibition | Marburg virus pseudotyped entry inhibition, cell reporter | Potency, µM (titrated, usually from 37.8 µM), most hits filed as inhibitors | 300,000 compounds, 1.8% hits | AID 540276; calls by dose curve; tested in HEK293 cells
Numbers stand for hits; 0 = inactive; ? = inconclusive; - = not tested or not shown. Compounds with a hit are over-represented: about 6.2% of the library has one in this group of screens.

SMILES | FMDV inh | Lassa entry inh | HCMV antiviral | MARV entry inh
O=c1c(S(=O)(=O)c2cccc(Cl)c2)cn(Cc2ccccc2)c2cc(N3CCOCC3)c(F)cc12 | 0 | 0 | 0 | -
COc1cccc(CN(C)C(=O)CNC(=O)c2sc3ccccc3c2Cl)c1OC | 40µM | ? | 0 | 0
Cc1nc2cc(-c3ccccc3)nn2c(C)c1CCC(=O)N1CCN(c2ccc(F)cc2)CC1 | 0 | 0 | ? | 0
COc1ccc(-c2ccnc(-n3ncc(C(=O)NCc4ccon4)c3C3CC3)n2)cc1F | 0 | - | - | -
Cc1ccc2[nH]c(C)c([N+](=O)[O-])c2c1 | - | - | 0 | -
COc1cc2nc3occc3c(OC)c2cc1OC | 0 | ? | -71.9 | 0
CCOC(=O)[C@@H]1CSCCS(=O)(=O)N1C(=O)[C@H](Cc1ccccc1)NC(=O)OC(C)(C)C | - | - | 0 | -
COc1cccc(NC(=O)C2CCN(S(C)(=O)=O)CC2)c1 | - | 0 | 0 | 0
CC(=O)OC1(c2ccccc2)CCN(C)CC1(C)C (stereo unspecified) | 0 | - | -80 | -
Cc1nn(-c2ccc3ccccc3c2)c(=O)c2ccccc12 | 0 | - | 0 | -
O=C(c1ccc(-c2ccc(Cl)cc2)o1)N1CCN(c2ccc([N+](=O)[O-])cc2Cl)CC1 | 0 | ? | -80.4 | 0
COc1ccc(Cn2c(C(=O)O)c(CNCc3cccs3)c3ccc(C)cc32)cc1 | 0 | ? | -66 | -
Oc1ccc(/C=N\Nc2cc(N3CCOCC3)nc(N3CCOCC3)n2)c(O)c1 | 0 | ? | 0 | ?
Cc1ccccc1C(=O)N1CCc2cc(-c3csc(NC(=O)CN4CCCC4)n3)ccc21 | 0 | ? | -78.8 | ?
Cc1ccc(C)c(Cn2c3ccccc3c3cnn(CC(=O)NCCC4=CCCCC4)c(=O)c32)c1 | 0 | 0 | 0 | ?
CCCCN(C)CCNC(=O)Cn1ncc2c3ccccc3n(CCC)c2c1=O | 0 | 0 | 0 | -
Cc1ccc(Cn2c(=O)c3ccccc3n3c(-c4cccc(O)c4)nnc23)cc1 | ? | 0 | 0 | 0
CCCCC(=O)NC(c1ccco1)c1cc(Cl)c2cccnc2c1O (stereo unspecified) | 0 | ? | -96 | ?
COc1ccc(Sc2nnc(Cc3ccccc3)c3ccccc23)cc1 | ? | 0 | -88.9 | ?
CCOc1ccc(NC(=O)CN(C)C(=O)CC2CCCCC2)cc1OCC | 0 | - | -68 | -
Cc1ccc(C)c(CN2CCC(CNC(=O)Nc3ccc(Cl)cc3)CC2)c1 | 0 | 0 | 0 | ?
Cc1cnc(NC(=O)CSc2ccccc2)s1 | 0 | 0 | 0 | 0
O=C(NCCc1ccc(Cl)cc1)Nc1ccc(F)cc1 | 0 | 0 | 0 | 0
COc1ccccc1N1CCN(CC(O)COc2ccc(C)cc2C(C)(C)C)CC1 (stereo unspecified) | 0 | 0 | -66.9 | ?
Cc1cccc2nc(-c3cccnc3)c(Nc3ccc(C(C)C)cc3)n12 | 28.2µM | ? | -83.0 | ?
SMILES | FMDV inh | Lassa entry inh | HCMV antiviral | MARV entry inh
Cc1ccc(-c2nc(P(=O)(c3ccccc3)c3ccccc3)c(N3CCOCC3)o2)cc1 | 0 | ? | 0 | 10µM
Cc1ccc(C)c(S(=O)(=O)c2cn(Cc3ccccc3)c3cc(F)c(F)cc3c2=O)c1 | 0 | 0 | 0 | ?
O=C(CNC(=O)c1ccc2c(c1)OCO2)N/N=C/c1cc(Br)ccc1O | 0 | ? | 0 | 11.2µM
CC(C)C(=O)NC(c1ccccc1)c1cc([N+](=O)[O-])c2cccnc2c1O (stereo unspecified) | 0 | ? | 0 | ?
CCOC(=O)c1cc(-c2ccc(F)cc2)n(CCC(=O)NC2CCCCC2)c1C | 0 | 0 | 0 | -
CN1C(=O)C(Cl)(Cl)C(=O)c2ccccc21 | 28µM | 0 | - | ?
CC1C(=O)C(C)(C)C(=O)OC1c1ccc([N+](=O)[O-])cc1 (stereo unspecified) | 0 | - | -104 | -
CC1OC(OC2C=C3CCC4C(CCC5(C)C(c6ccc(=O)oc6)CCC45O)C3(C)CC2)C(O)C(OC2OC(CO)C(O)C(O)C2O)C1O (stereo unspecified) | ? | ? | -97 | ?
O=C(NC1CCCCC1)OC[C@@H]1CSCCS(=O)(=O)N1 | - | ? | 0 | -
CN(C)S(=O)(=O)c1cc(NC(=O)c2ccc(-n3ccnc3)c([N+](=O)[O-])c2)ccc1Cl | ? | ? | -71.0 | ?
O=C(CC(c1ccccc1)c1ccccc1)NCC1CCCO1 (stereo unspecified) | 0 | 0 | -100 | 0
Oc1ccc(NCc2cccc(OCc3ccccc3)c2)cc1 | 0 | - | 0 | -
Cc1cc(C)cc(NC(=O)C2CCCN2S(=O)(=O)c2ccc3nc(-c4ccccc4)[nH]c3c2)c1 (stereo unspecified) | 0 | 0 | 0 | -
COc1ccc(S(=O)(=O)Nc2ccc3cn[nH]c3c2)cc1C | 0 | 0 | 0 | ?
Cc1ccc2nc(SCC(=O)c3ccccc3)nc(=O)n2c1 | 0 | 10µM | 0 | ?
O=C1CCCc2[nH]c(=O)c(-c3nc(-c4cccc([N+](=O)[O-])c4)cs3)cc21 | 0 | 0 | 0 | 0
CCO[C@H]1OC(C(=O)N2CCN(C)CC2)=C[C@@H](C)[C@@H]1CCCO | 0 | - | -96.8 | -
C=CCNc1nc2c(c(=O)n(C)c(=O)n2C)n1CC | 0 | - | 0 | -
O=C(CCCc1ccccc1)c1ccc2c(c1)OCCO2 | 7.9µM | ? | -91 | 0.46µM
COC(=O)c1ccc(OCC2c3cc(OC)c(OC)cc3CCN2C(=O)Cc2ccccc2)cc1 (stereo unspecified) | 0 | ? | 0 | -
CCn1c(N2CCN(S(=O)(=O)c3ccccc3C(F)(F)F)CC2)nc2ccccc21 | ? | ? | 0 | 0
COc1ccc(Cn2c(=O)oc3ccccc32)cc1OC | ? | - | 0 | -
O=C(CSC1=NCCS1)Nc1ccnc2ccccc12 | - | 0 | -73.3 | 0
CCN(C(=O)c1ccc(NC(=O)Cc2ccccc2)cc1)c1ccccc1 | 0 | 0 | -67 | 0
CN(N=Cc1ccc2c(c1)OCO2)C(=O)c1ccccc1N | - | - | 0 | -
SMILES | FMDV inh | Lassa entry inh | HCMV antiviral | MARV entry inh
CSC(=S)NCc1cccnc1 | 0 | ? | -82 | ?
COc1ccc(CNCCC(c2ccc(OC(C)C)cc2)C(C)C)cc1OC (stereo unspecified) | ? | 21µM | -104 | ?
COc1ccc(OC2CCN(S(=O)(=O)c3cccc(F)c3)CC2)cc1 | ? | 0 | -97 | 0
Cc1cc(C)c(O)c(CN(C)Cc2cc(Cl)cc(Cl)c2O)c1 | 0 | ? | 0 | 3.16µM
CN1CCc2c(OCC(=O)N3CCCc4ccccc43)cccc2C1=O | ? | ? | 0 | 3.16µM
C=CC[n+]1c(/C=C2\C=Cc3cc(C)ccc3N2CC)ccc2ccccc21 | ? | 7.3µM | -102.4 | 4.11µM
CCOc1ccc(C(=O)N/N=C/c2ccc(SC)cc2)cc1 | 0 | 2.8µM | 0 | 0
CC(C)C(C)NC(=O)COc1ccc(Sc2ccc(OCC(=O)NC(C)C(C)C)cc2)cc1 (stereo unspecified) | ? | ? | -88 | ?
O=C(NC1CCCCCC1)c1ccc(CS(=O)c2cccc(Cl)c2)o1 (stereo unspecified) | 0 | 0 | 0 | -
